Reference: PubChem BioAssay (NCATS)
Several values for one entry are separate records, joined by “and”; a condition that tells them apart may be missing. Equal entries are not always repeated. Results filed as inconclusive are left out. Where a call stands in place of a potency, no number is given. More than one record can exist for a structure, and the calls need not agree. Activity calls are given as the source filed them. Calls come from the whole dose curve; as a rule, active = well fitted inhibition curve with a large enough effect; inconclusive = small, poorly fitted or top-dose-only effect; inactive = flat fitted curve, though single readings scatter.

Key:
[1] = test system: CRL-7250; test: Cytotoxic Profiling of Annotated Libraries Using Quantitative High-Throughput Screening (AID 1296008); conditions: Five cell lines viability, CellTiter-Glo ATP luminescence, 48-72 h; max response: stronger effect = lower value
How it was run: (§1)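 Cells exposed to compounds for 48 or 72 hr at 37 degrees Celsius. Viability read as ATP-coupled luminescence with CellTiter-Glo after 10 min at room temperature.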

[2] = test system: HEK293; test: as above; conditions: Five cell lines viability, CellTiter-Glo ATP luminescence, 48-72 h; max response: stronger effect = lower value
How it was run: as §1

[3] = test system: HaCat; test: as above; conditions: Five cell lines viability, CellTiter-Glo ATP luminescence, 48-72 h; max response: stronger effect = lower value
How it was run: as §1

[4] = test system: KB-3-1; test: as above; conditions: Five cell lines viability, CellTiter-Glo ATP luminescence, 48-72 h; max response: stronger effect = lower value
How it was run: as §1

[5] = test system: NIH3T3; test: as above; conditions: Five cell lines viability, CellTiter-Glo ATP luminescence, 48-72 h; max response: stronger effect = lower value
How it was run: as §1

[6] = test system: HACAT; test: qHTS assay to identify novel small-molecules to repurpose for Merkel cell carcinoma treatment (AID 1296009); conditions: MCC and control cell lines, CellTiter-Glo viability, 72 h; at 44.8 µM (top of the series) unless noted
How it was run: (§2)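 Cells were incubated with compound for 72 hr at 37 degree celsius before CellTiter-Glo addition. Luminescence was normalized with no-cell wells as full cytotoxicity and DMSO as baseline.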

[7] = test system: MCC-13; test: as above; conditions: MCC and control cell lines, CellTiter-Glo viability, 72 h; series mostly up to 46 µM
How it was run: as §2

[8] = test system: MCC-26; test: as above; conditions: MCC and control cell lines, CellTiter-Glo viability, 72 h; series mostly up to 46 µM
How it was run: as §2

[9] = test system: P93_24; test: qHTS profiling for inhibitors of Plasmodium falciparum proliferation (AID 504749); conditions: P. falciparum in erythrocytes, SYBR Green DNA, 72 h; series mostly up to 28.7 µM
How it was run: (§3)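 Readout was DNA-dye fluorescence from lysed cultures, ex 485/em 535 nm. Parasitized red cells had grown 72 h with compound; data scaled between 0.29 uM artemisinin and DMSO wells and corrected using vehicle-only plates.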

[10] = test system: P94_40; test: as above; conditions: P. falciparum in erythrocytes, SYBR Green DNA, 72 h; series mostly up to 28.7 µM
How it was run: as §3

[11] = test system: PAD; test: as above; conditions: P. falciparum in erythrocytes, SYBR Green DNA, 72 h; series mostly up to 28.7 µM
How it was run: as §3

[12] = test system: PC26; test: as above; conditions: P. falciparum in erythrocytes, SYBR Green DNA, 72 h; series mostly up to 28.7 µM
How it was run: as §3

[13] = test system: PC49; test: as above; conditions: P. falciparum in erythrocytes, SYBR Green DNA, 72 h; series mostly up to 28.7 µM
How it was run: as §3

[14] = test system: SC27B; test: as above; conditions: P. falciparum in erythrocytes, SYBR Green DNA, 72 h; series mostly up to 28.7 µM
How it was run: as §3

[15] = test system: TAB109; test: as above; conditions: P. falciparum in erythrocytes, SYBR Green DNA, 72 h; series mostly up to 28.7 µM
How it was run: as §3

[16] = test system: TAB113; test: as above; conditions: P. falciparum in erythrocytes, SYBR Green DNA, 72 h; series mostly up to 28.7 µM
How it was run: as §3

[17] = test system: TAB165; test: as above; conditions: P. falciparum in erythrocytes, SYBR Green DNA, 72 h; series mostly up to 28.7 µM
How it was run: as §3

[18] = test system: W2; test: as above; conditions: P. falciparum in erythrocytes, SYBR Green DNA, 72 h; series mostly up to 28.7 µM
How it was run: as §3

[19] = test system: HEK293T; test: qHTS assay to identify novel small-molecules to repurpose for Merkel cell carcinoma treatment (AID 1296009); conditions: MCC and control cell lines, CellTiter-Glo viability, 72 h; at 44.8 µM (top of the series) unless noted
How it was run: as §2

[20] = test system: PC15; test: qHTS profiling for inhibitors of Plasmodium falciparum proliferation (AID 504749); conditions: P. falciparum in erythrocytes, SYBR Green DNA, 72 h; series mostly up to 28.7 µM
How it was run: as §3
Note: nearly all actives have a fitted effect of over 60% in size.
Potency is the fitted concentration of half-maximal effect.

With `Cc1cc(NS(=O)(=O)c2ccc(N)cc2)no1` the max response [1] was -8.57% (inactive), the outcome [1] was “inactive” and the max response [2] was 1.33% (inactive) and -5.68% (inactive). The outcome [3] was “inactive”, the max response [4] was -10.1% (inactive) and the outcome [4] was “inactive”. For the same compound, the max response [5] was -3.95% (inactive), the outcome [5] was “inactive” and the outcome [6] was “inactive”. For the same compound, the Potency [7] was “inactive” and the Potency [8] was “inactive”.
`O=C(O)c1cccnc1` was tested, and the Potency [1] was 16.6 µM (active), the max response [1] was 0.94% (inactive) and the Potency [2] was 2.64 µM (active). For the same compound, the max response [2] was -12.4% (inactive), the max response [3] was -6.32% (inactive) and the max response [4] was 23.8% (inactive) and 4.59% (inactive). The max response [5] was -0.396% (inactive) and 0.818% (inactive), the Potency [7] was “inactive” and the Potency [8] was “inactive”.
With `CC1=CC(=O)c2ccccc2C1=O` the Potency [9] was “inactive”, the Potency [10] was “inactive” and the Potency [11] was “inactive”. The Potency [12] was “inactive”, the Potency [13] was “inactive” and the Potency [14] was “inactive”. The Potency [15] was “inactive”, the Potency [16] was “inactive” and the Potency [17] was “inactive”. For the same compound, the Potency [18] was 6.01 µM (active), the max response [1] was 3.35% (inactive) and the outcome [1] was “inactive”. For the same compound, the max response [2] was 2.41% (inactive), the outcome [2] was “inactive” and the outcome [3] was “inactive”. For the same compound, the max response [4] was 1.53% (inactive), the outcome [4] was “inactive” and the max response [5] was -2.61% (inactive). For the same compound, the outcome [5] was “inactive”, the outcome [6] was “inactive” and the outcome [19] was “inactive”. The Potency [7] was “inactive”.
With `CCC(=O)O[C@]1(C(=O)CCl)[C@@H](C)C[C@H]2[C@@H]3CCC4=CC(=O)C=C[C@]4(C)[C@@]3(F)[C@@H](O)C[C@@]21C` the max response [1] was -12.4% (inactive), the outcome [1] was “inactive” and the max response [2] was -0.886% (inactive). For the same compound, the max response [3] was -4.36% (inactive) and -8.18% (inactive), the max response [4] was -5.78% (inactive) and 1.04% (inactive) and the max response [5] was -2.25% (inactive). The outcome [5] was “inactive”, the Potency [7] was “inactive” and the Potency [8] was “inactive”.
With `Nc1nc(F)nc2c1ncn2[C@@H]1O[C@H](CO)[C@@H](O)[C@@H]1O` the Potency [1] was 0.332 µM (active), the max response [1] was -19.1% (inactive) and the Potency [2] was 0.662 µM (active). The max response [2] was -7.93% (inactive), the max response [3] was -5.85% (inactive) and the Potency [4] was 820 nM (active) and 1.3 µM (active) and 1.18 µM (active). The outcome [4] was “inactive”, the Potency [7] was 2.35 µM (active) and the Potency [8] was “inactive and 2.09 µM (active)”.
`CCn1cc(C(=O)O)c(=O)c2cc(F)c(N3CCN(C)CC3)cc21` was tested, and the Potency [11] was “inactive”, the Potency [20] was “inactive” and the Potency [12] was “inactive”. For the same compound, the Potency [13] was “inactive”, the max response [1] was -3.59% (inactive) and the outcome [1] was “inactive”. For the same compound, the max response [2] was 0.679% (inactive), the outcome [2] was “inactive” and the max response [3] was -4.37% (inactive). The outcome [3] was “inactive”, the max response [4] was 2.67% (inactive) and -1.65% (inactive) and the max response [5] was -2.14% (inactive). For the same compound, the outcome [5] was “inactive”, the outcome [6] was “inactive [at 17.4 µM]” and the outcome [19] was “inactive [at 17.4 µM]”. For the same compound, the Potency [7] was “inactive” and the Potency [8] was “inactive”.
`CC(C)Cn1cnc2c(N)nc3ccccc3c21` was tested, and the Potency [9] was “inactive”, the Potency [10] was “inactive” and the Potency [11] was “inactive”. The Potency [20] was “inactive”, the Potency [12] was “inactive” and the Potency [13] was “inactive”. The Potency [14] was “inactive”, the Potency [15] was “inactive” and the Potency [17] was “inactive”. For the same compound, the Potency [18] was “inactive”, the max response [1] was -12.7% (inactive) and the outcome [1] was “inactive”. The max response [2] was -0.0078% (inactive), the max response [3] was -15.1% (inactive) and -54.5% (inactive) and the max response [4] was -6.03% (inactive) and -18.1% (inactive). For the same compound, the max response [5] was -4.24% (inactive) and -9.09% (inactive), the Potency [7] was “inactive” and the Potency [8] was “inactive”.
In the case of `CC1=NN(c2ccccc2)C(=O)C1`, the Potency [9] is reported as “inactive”, the Potency [10] is reported as “inactive” and the Potency [11] is reported as “inactive”. The Potency [20] was “inactive”, the Potency [12] was “inactive” and the Potency [13] was “inactive”. For the same compound, the Potency [14] was “inactive”, the Potency [15] was “inactive” and the Potency [16] was “inactive”. For the same compound, the Potency [17] was “inactive”, the max response [1] was -10.4% (inactive) and -10.5% (inactive) and the outcome [1] was “inactive”. The max response [2] was -7.12% (inactive) and -3.41% (inactive) and -4.46% (inactive), the max response [3] was -6.55% (inactive) and the outcome [3] was “inactive”. The max response [4] was 3.2% (inactive), the outcome [4] was “inactive” and the max response [5] was 2.82% (inactive). For the same compound, the outcome [5] was “inactive”, the outcome [6] was “inactive” and the Potency [7] was “inactive”. The Potency [8] was “inactive”.
With `CC(C(=O)O)c1ccc2c(c1)CC(=O)c1ccccc1S2` (configuration not stated) the max response [1] was -3.49% (inactive) and 3.11% (inactive), the outcome [1] was “inactive” and the max response [2] was -0.0676% (inactive) and -6.42% (inactive) and 0.0288% (inactive). For the same compound, the max response [3] was -2.2% (inactive) and 1.58% (inactive), the outcome [3] was “inactive” and the max response [4] was -3.77% (inactive). For the same compound, the outcome [4] was “inactive”, the max response [5] was 4.16% (inactive) and -0.0725% (inactive) and the outcome [5] was “inactive”. For the same compound, the outcome [6] was “inactive” and the Potency [7] was “inactive”.
With `CN(C)CCc1c[nH]c2ccc(C[C@H]3COC(=O)N3)cc12` the max response [1] was -10.2% (inactive), the outcome [1] was “inactive” and the Potency [2] was 4.18 µM (active). For the same compound, the max response [2] was 4.33% (inactive) and -3.7% (inactive), the Potency [3] was 14.8 µM (active) and the max response [3] was 4.23% (inactive). For the same compound, the outcome [3] was “inactive”, the max response [4] was 7.3% (inactive) and 1.82% (inactive) and the Potency [5] was 10.5 µM (active). For the same compound, the max response [5] was -0.145% (inactive), the outcome [5] was “inactive” and the outcome [6] was “inactive”. The Potency [7] was “inactive” and the Potency [8] was “inactive”.
In the case of `COC(=O)Nc1nc2ccc(S(=O)c3ccccc3)cc2[nH]1` (configuration not stated), the Potency [1] is reported as 7.5 µM (active), the max response [1] is reported as -3.6% (inactive) and the Potency [2] is reported as 841 nM (active) and 16.6 µM (active). For the same compound, the outcome [3] was “inactive”, the Potency [5] was 1.06 µM (active) and the outcome [6] was “inactive”.
In the case of `COc1cc2c(Nc3ccc(Br)cc3F)ncnc2cc1OCC1CCN(C)CC1`, the Potency [9] is reported as 2 µM (active), the Potency [10] is reported as 2.82 µM (active) and the Potency [11] is reported as 2.24 µM (active). The Potency [20] was 7.08 µM (active), the Potency [14] was 2.82 µM (active) and the Potency [15] was 2.24 µM (active). For the same compound, the Potency [16] was 2.24 µM (active), the Potency [17] was 3.55 µM (active) and the Potency [18] was 3.38 µM (active). For the same compound, the Potency [1] was 18.7 µM (active), the outcome [1] was “inactive” and the Potency [2] was 26.4 µM (active). For the same compound, the max response [2] was -4.93% (inactive), the Potency [3] was 7.31 µM (active) and the max response [3] was 0.174% (inactive). For the same compound, the max response [4] was -19.6% (inactive), the Potency [5] was 5.9 µM (active) and 5.17 µM (active) and the outcome [5] was “inactive”. For the same compound, the Potency [7] was 23.5 µM (active) and inactive.
